# An excerpt weighted towards active compounds, which were near 6% of everything screened.
# Tau FP inhib: blocks human tau fibril formation measured by polarization; 280,000 tested, 0.39% active; P10636; K18 P301L tau heparin fibrillization, Alexa594 FP, 6 h; Potency, µM (series often up to 57.7 µM), for the others: top-dose activity, negative = inhibition, most hits filed as inhibitors; further: nearly all actives have a fitted effect of over 55% in size
# Target sequence (P10636 561-689 P618L limits assumed): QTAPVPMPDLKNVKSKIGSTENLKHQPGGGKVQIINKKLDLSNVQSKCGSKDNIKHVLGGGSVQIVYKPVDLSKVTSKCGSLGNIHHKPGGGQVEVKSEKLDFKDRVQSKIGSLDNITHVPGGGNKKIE
#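 Human tau K18 […] P301L fragment, 15 uM unlabeled plus 0.24 uM Alexa 594-labeled tau (final), with compound and 20 uM heparin in 100 mM sodium acetate pH 7; 6 hr at 37 C, then Alexa 594 FP read.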
# Tau fluor cs: counter-screen for tau fibril formation inhibitors | tau K18 P301L Alexa594 fluorescence, heparin fibrillization | Potency, µM (top dose mostly 57.7 µM), without a hit: at the top dose activity change, negative = decrease | 280,000 tested, 0.93% active | AID 1463; further: nearly all actives have a fitted effect of over 55% in size
#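 Human tau K18 P301L (15 uM unlabeled, 0.24 uM Alexa 594-labeled) in 100 mM sodium acetate pH 7 with 20 uM heparin, 6 hr at 37 C. ThT 30 uM added, 1 hr ambient; Alexa 594 FP and total fluorescence read at 555/632 nm.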
# Tau ThT inhib: tau fibrillization inhibition (ThT binding) | P10636 | recombinant tau K18 P301L (four-repeat tau fragment), heparin-induced fibrillization, ThT fluorescence | Potency, µM (highest dose often 57.4 µM), inactives show at the top dose activity, negative = inhibition, most hits filed as inhibitors | 270,000 tested, 2.1% active; further: nearly all actives have a fitted effect of over 55% in size
#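 Heparin-induced fibrillization of the P301L-mutant K18 repeat-domain fragment of human tau was followed by ThT binding in quantitative high-throughput format.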
# VDR inhibitor: blocks the human vitamin D receptor; Potency, µM, without a hit: max response, negative = inhibition, usual class: inhibitors; VDR-SRC2-3 peptide fluorescence polarization, 2 h; P11473; 400,000 tested, 0.93% active; AID 504847
# Target sequence (P11473 whole entry, looked up): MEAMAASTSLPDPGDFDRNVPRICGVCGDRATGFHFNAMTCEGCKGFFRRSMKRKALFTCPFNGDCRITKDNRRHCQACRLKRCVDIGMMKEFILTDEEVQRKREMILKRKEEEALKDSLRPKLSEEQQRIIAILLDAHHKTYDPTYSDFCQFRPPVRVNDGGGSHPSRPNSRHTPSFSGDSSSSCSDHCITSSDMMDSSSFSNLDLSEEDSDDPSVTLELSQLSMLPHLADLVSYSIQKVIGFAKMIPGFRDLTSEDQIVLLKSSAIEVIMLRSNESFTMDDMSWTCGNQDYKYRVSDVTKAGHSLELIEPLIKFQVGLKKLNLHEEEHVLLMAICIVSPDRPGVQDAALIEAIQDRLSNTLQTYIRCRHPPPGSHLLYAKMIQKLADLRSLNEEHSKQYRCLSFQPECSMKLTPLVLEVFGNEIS
#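 Fluorescence polarization assay measuring small-molecule disruption of VDR binding to the coregulator peptide SRC2-3. Compounds were pin-transferred (23 nl) into the reagent mix and incubated 2 h at room temperature before reading.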
# PLK1 PBD inh: PLK1 (human) polo-box domain binding inhibition; P53350; Plk1 PBD binding of FITC phosphopeptide, fluorescence polarization; Potency, µM, inactives show max response, negative = inhibition, actives largely listed as inhibitors; 360,000 tested, 2.8% active; further: series mostly up to about 57 µM; nearly all actives have a fitted effect of over 65% in size
# Sfp PPTase inh: blocks B. subtilis Sfp PPTase activity | AID 1490 | Biochemical Sfp PPTase activity, qHTS | Potency, µM, without a hit: largest response in the series, negative = inhibition, most hits filed as inhibitors | 310,000 tested, 3.5% active;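 further: the enzyme is Sfp with the accession as filed and its product quenches rhodamine fluorescence; 0% = enzyme reaction without inhibitor and -100% = no enzyme wells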
#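 Buffer: 50 mM Hepes-Na pH 7.6, 10 mM MgCl2, 0.01% Nonidet P-40, 0.01% BSA. Enzyme 15 nM, pre-exposed to compound 15 min; substrates then added and fluorescence change tracked over 30 min.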
# An asterisk follows results filed as active; ? = inconclusive; / = no result shown; ! = not active in a repeat; [ ] = dose if it differs, or a comment. The call rests on the fitted dose curve; in most records, active means well fitted curve in the direction sought with a large enough effect; inconclusive means small, poorly fitted or top-dose-only effect, or another doubt; inactive means no such curve, though single readings can be large; an effect the other way counts as inactive or inconclusive. Unless noted, on the % scale 0 is the no-effect control and ±100 the full control effect; potency means the concentration at half of the fitted maximal effect.
SMILES,Tau FP inhib,Tau fluor cs,Tau ThT inhib,VDR inhibitor,PLK1 PBD inh,Sfp PPTase inh
C=CCSc1nc2ccsc2c(=O)n1-c1cccnc1,-9%,-5%,-4%,-16%,27µM*,?
Clc1ccc(Cn2nc(-c3ccccc3)nc2-c2ccccc2)cc1,1%,-14%,-3%,-29%,24µM*,-10%
OC[C@@H]1CN(CCc2ccccc2)C[C@H](n2cnc3c(NCc4ccc(F)cc4)ncnc32)O1,/,/,/,/,3%,/
C/C(=N/NS(=O)(=O)c1ccc(C)cc1)c1cccc(NC(=O)c2cccc(Cl)c2)c1,?,?,13%,-3%,-10%,14%
CCN(CC)C(=O)Cn1ncc2c([nH]c3ccc(C)cc32)c1=O,-13%,-12%,-12%,13%,/,/
CCC(=O)NCCC(c1ccco1)c1ccccc1OC (stereo not drawn),5%,2%,3%,-14%,-9%,11µM*
CCCCC(=O)Nc1sc2c(c1C#N)CC(C)(C)OC2,2%,0%,9%,79µM*,27µM*,9%
CC[C@H](C)C(=O)O[C@H]1C[C@@H](C)C=C2C=C[C@H](C)[C@H](CC[C@@H]3C[C@@H](O)CC(=O)O3)[C@H]21,-8%,-6%,?,50µM*!,-13%,8%
CCCNC(=S)Nc1ccc(Oc2ccccc2)cc1,0%,?,?,-11%,-28%,-8%
COc1cc2oc(-c3ccccc3)cc(=O)c2cc1OC,-9%,-18%,-15%,/,/,7%
CC(=O)Nc1ccc(NS(=O)(=O)c2ccc3ccccc3c2)cc1,-9%,-16%,0%,?,7.5µM*,17%
O=C(Cc1cccs1)N1CCN(c2ccc([N+](=O)[O-])cc2)CC1,-2%,-17%,3.5µM*,-10%,-17%,17%
CN(C)/N=C/c1ccc([N+](=O)[O-])cc1[N+](=O)[O-],-2%,-19%,?,-14%,-17%,56µM*
CCN(CC)C(=O)c1cc([N+](=O)[O-])cc2c1-c1ccc([N+](=O)[O-])cc1C2=C(C#N)C#N,?,?,32µM*,25µM*,9.5µM*,71µM*
O=C(O)CCSc1ccc([N+](=O)[O-])cc1[N+](=O)[O-],-1%,-19%,?,?,12µM*,45µM*
CC(=O)Nc1ccc(SCCCC(=O)c2ccccc2)cc1,/,/,/,-19%,13µM*,7%
CCn1nc(-c2ccccc2)c2nc3ccccc3nc21,-11%,-26%,10%,7%,?,-8%
c1ccc(OCc2nnc3sc(C4COc5ccccc5O4)nn23)cc1 (stereo not drawn),-1%,-21%,?,71µM*,24µM*,25µM*
O=C(Cn1cnc2onc(-c3ccc(F)cc3)c2c1=O)N1CCN(c2ccc(F)cc2)CC1,-7%,?,-15%,2%,/,/
O=C(NCCCN1CCN(CCCNC(=O)c2ccccc2F)CC1)c1ccccc1F,-2%,1%,-4%,3%,0%,3%
COc1ccc2c(c1)S(=O)(=O)c1ccccc1N2,10%,?,-7%,-29%,-6%,13%
COc1ccc(CCNc2oc(COc3ccccc3F)nc2C#N)cc1OC,7%,?,?,-15%,27µM*,1%
NC(=O)CC(NC(=O)c1ccccc1)c1ccc(NCc2ccccc2)c([N+](=O)[O-])c1 (stereo not drawn),-3%,-28%,13µM*,-2%,-2%,-11%
CCn1cc(C(=O)NC(=S)Nc2ccccc2Br)cn1,/,/,/,15%,-6%,-7%
O=C(O)c1cccnc1SCc1cn2cc(Br)ccc2n1,7%,-5%,-5%,?,12µM*,-6%
SMILES,Tau FP inhib,Tau fluor cs,Tau ThT inhib,VDR inhibitor,PLK1 PBD inh,Sfp PPTase inh
N#CC1=C(S)N(c2ccccc2)C(c2ccc(-c3cc(Cl)ccc3Cl)o2)NC1=O (stereo not drawn),?,-16%,?,79µM*,?,28µM*
Cc1c(Br)c(O)c(Br)c(O)c1/C=N/n1c(-c2ccccc2)n[nH]c1=S,/,/,/,?,3µM*,?
CCCCCCNC(=O)Nc1ccc(S(=O)(=O)Nc2ccc(CCNC[C@H](O)COc3ccc(O)cc3)cc2)cc1,?,13µM*[quencher],?,/,/,25µM*
CCOC(=O)C1=C(C)N=c2s/c(=C/c3ccccc3)c(=O)n2C1c1ccc(OC)c(OC)c1 (stereo not drawn),1%,-9%,-15%,-10%,-3%,1%
Cc1cc2cc(CNC(=O)c3ccco3)ccc2n1C,-3%,-17%,?,-9%,-9%,79µM*
COc1cc2c(=O)c(S(=O)(=O)c3ccccc3)cn(CC(=O)Nc3ccccc3C)c2cc1OC,-12%,-15%,-4%,-4%,/,/
Cc1ccc(C)c(-n2nnc(-c3nc(-c4ccccc4C)no3)c2C)c1,-1%,-10%,2%,19%,/,/
CCOC(=O)c1ccc(S(=O)(=O)N2CCN(C(=O)C3CSC4(C)CCC(=O)N34)CC2)cc1 (stereo not drawn),/,/,/,5%,-7%,/
CCN(CC(=O)NCc1ccc(Cl)cc1)C(=O)/C=C/c1ccc(Cl)c([N+](=O)[O-])c1,/,/,/,-23%,-13%,79µM*
O=C(COc1ccc(Br)cc1)Nc1nnc(C2CC2)s1,/,/,/,-6%,-13%,/
Cc1ccc(C2CC(=O)n3nc(-c4ccc(Cl)cc4)nc3S2)cc1 (stereo not drawn),-2%,-6%,-14%,-15%,/,/
O=C(O)CN1C(=O)/C(=C\c2cc(Br)ccc2OCc2ccc(Cl)cc2)SC1=S,/,/,/,40µM*,8.4µM*,-25%
CCC1C(c2ccccc2)N(C)C(c2ccccc2)CC1(O)c1ccccc1 (stereo not drawn),-8%,-17%,-9%,21%,4%,25%
COc1cc(/C=C2/SC(=O)N(Cc3ccccc3Cl)C2=O)ccc1OCc1ccncc1,3%,-7%,-6%,89µM*,-4%,3%
Cc1ccc(C)c(N2CCN(S(=O)(=O)c3ccc4[nH]c5c(c4c3)CCCCC5)CC2)c1,1%,?,-1%,0%,/,/
COC(=O)c1ccccc1NC(=O)c1noc2c1CCC2,4%,-21%,?,17%,?,?
O=C(CCN1CCN(c2ccccc2)CC1)Nc1ccc(Cl)cc1,-6%,-3%,1%,-3%,0%,12%
O=C1NN(c2ccccc2)C(=O)C1=Cc1ccccc1O,/,/,/,/,27µM*,/
CCCC(C)c1nnc(NC(=O)C(=O)OCC)s1 (stereo not drawn),-2%,-3%,?,?,11µM*,20µM*
CC(C)OC(=O)CN1C(=O)S/C(=C/c2ccc(N3CCCCC3)o2)C1=O,18%,-8%,?,-84%,33%,8.9µM*
CCc1cc2c(SCC(=O)c3ccc(C)cc3)ncnc2s1,1%,-6%,-6%,8%,30µM*,9%
Cc1cc(-c2ccc(S(=O)(=O)N3CCN(c4cccc(C)c4C)CC3)s2)on1,/,/,/,-18%,-2%,-5%
O=C(NCc1ccc(Br)cc1)OC1CC2CC1[C@H]1CCCCN1C2=O (stereo partly drawn),/,/,/,/,1%,/

# Source: PubChem BioAssay (National Center for Advancing Translational Sciences (NCATS))
